A selection: hits, their analogues and other compounds. The true share with any hit is near 2.6%.
LGR2 antag = blocks bursicon-induced cAMP signaling via Drosophila LGR2; HEK293 LGR2, CRE-luciferase, bursicon-stimulated, 4 h; inhibition, % at 9.99 µM; 0.35% of 380,000 active;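 active means drop in luminescence signal, shown as inhibition above about 50% in the replicate tests, limit read from the data, passing the limit was not always enough; inconclusive means probably only some replicates passing the limit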;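 further: agonist challenge used bursicon conditioned medium at about half maximal strength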
CF NFkB inh = blocks PAF-induced NF-kB reporter in cystic fibrosis cells. KKLEB NF-kB-GFP reporter, GFP fluorescence overnight. inhibition, % at 5 µM. 0.86% of 360,000 active. AID 588850;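 active means at least 50% inhibition at 5 µM, scaled per plate between neutral and stimulator controls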;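 further: PAF is a Pseudomonas aeruginosa culture filtrate used as stimulus; plate controls were PAF-stimulated DMSO wells for no effect and unstimulated DMSO wells for full effect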
TROY NFkB inh = blocks TROY-dependent signaling in reporter cells | Q293 LMP1-TROYcd NF-kB luciferase reporter, 4 h | inhibition, % at 10 µM | 0.98% of 360,000 active | AID 1347056;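 active means compounds whose plate-normalised and pattern-corrected inhibition of the luciferase reporter signal at the single screening dose is 50% or more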
TWEAK Fn14 block = inhibitors of TWEAK-Fn14 interaction signaling; TWEAK-stimulated Fn14 reporter cells, luciferase luminescence, 8 h; inhibition, % at 10 µM; 2% of 360,000 active; AID 1159606; in the data active means inhibition above about 50%
EWS-Fli inh = EWS/Fli transcriptional activity inhibition; A673 NR0B1-luciferase reporter, viability-normalised; inhibition, % at 12.6 µM; 0.67% of 350,000 active; AID 651661;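 active means mean inhibition of at least 50% after viability correction, with every replicate also passing that limit; inconclusive means mean reaches 50% but only one of two replicates passes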;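 further: firefly luciferase signal divided by Alamar Blue viability fluorescence both relative to DMSO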
KKLEB cytotox = counter-screen for CF NF-kB inhibitors: cytotoxicity; 0.36% of 360,000 active; KKLEB CF airway cells viability, ATPlite luminescence, overnight; active compounds read low; cells stimulated with P. aeruginosa culture filtrate; activity change (cytotoxicity), % at 5 µM;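 active means corrected activity change at or below -50% at 5 µM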
The depositor's hits bear a star; ? = inconclusive; · = no result shown.

SMILES	LGR2 antag	CF NFkB inh	TROY NFkB inh	TWEAK Fn14 block	EWS-Fli inh	KKLEB cytotox
C[C@@H]1CN([C@@H](C)CO)C(=O)c2cccc(NS(=O)(=O)c3ccc(Cl)cc3)c2O[C@@H]1CN(C)Cc1ccc(-c2ccccc2)cc1	7	·	·	·	16	·
CC(C)=C1C2CCC1C(C(=O)Nc1sc(C)c(-c3ccc(C(C)C)cc3)c1C(N)=O)C2C(=O)O (stereo unspecified)	19	23	51*	36	4	-10
C[C@H]1CN([C@@H](C)CO)C(=O)c2cccc(NC(=O)C3CCOCC3)c2O[C@H]1CN(C)Cc1ccc(C(=O)Nc2ccccc2N)cc1	4	·	·	·	-3	·
COc1ccc(NC(=O)c2c(N)no[n+]2[O-])cc1	-25	22	-24	-20	-19	3
COc1cc(C(=O)N/N=C/c2cccc(Oc3ccccc3)c2)ccc1O	-13	14	-14	-12	4	-13
CC(=O)Nc1nc(=S)n(-c2ccccc2)[nH]1	·	-4	-1	-8	·	2
Cc1nc2cc(NC(=O)c3ccc(Cl)cc3)ccc2n1C	3	-11	-2	50*	-3	6
CC(C)(C)c1cc(/C=N/O)cc(C(C)(C)C)c1O	11	38	37	54*	-3	1
O=[N+]([O-])c1ccccc1OCCOCCOc1cccc2cccnc12	1	-17	87*	75*	-4	-25
Cc1ccc(N(C)S(=O)(=O)c2cc(-c3cnc(C4CC4)o3)ccc2C)cc1	24	3	56*	78*	13	-1
Cc1ccc(S(=O)(=O)Nc2ccc3c(c2)C(=O)N([C@@H](C)CO)C[C@H](C)[C@@H](CN(C)C(=O)NC(C)C)OCCCC[C@H](C)O3)cc1	-25	·	·	·	-7	·
Nc1nc(Nc2ccccc2)nc2ccccc12	·	-5	-13	40	·	-22
CCCCCCCCCCOC(=O)Cn1c(COc2cccc(C)c2)[n+](C)c2ccccc21	9	24	46	51*	15	-28
c1ccc2sc(NN=C3CCCCCC3)nc2c1	55*	-4	76*	76*	46	-30
COC(=O)c1cn[nH]c1NC(=S)Nc1ccc(Cl)c(Cl)c1	26	23	73*	69*	·	14
CCOC(=O)c1cnc2ccc(OC)cc2c1NCc1ccccc1	10	-9	-21	1	-1	-7
CCNC(=O)/C=C1\NC(C)(C)Cc2c1ccc1ccccc21	-4	12	3	1	-5	-6
O=C(CN(Cc1cccs1)S(=O)(=O)c1ccc(S(=O)(=O)NC2CCCCC2)cc1)Nc1ccccc1	29	-10	27	69*	·	-10
CO[C@@H]1CN(C)C(=O)c2ccc(NC(=O)C3CC3)cc2OC[C@@H](C)N(C(=O)NC(C)C)C[C@H]1C	-13	·	·	·	-2	·
O=C(Nc1ccc(-c2nc3ccccc3[nH]2)cc1)c1ccccc1NS(=O)(=O)c1ccc(F)cc1	-10	-17	58*	8	·	-20
C[C@@H]1CN([C@H](C)CO)S(=O)(=O)c2ccc(C#CC3CC3)cc2O[C@@H]1CN(C)C(=O)CC1CC1	0	·	·	·	-4	·
COc1ccc(C(C(=O)NC2CCCCC2)N(C(=O)CCl)c2ccc(Cl)cc2)cc1 (stereo unspecified)	·	97*	9	54*	·	-99*
O=C(O)C(NS(=O)(=O)c1ccc(F)cc1)c1ccccc1 (stereo unspecified)	-2	-4	14	90*	14	6
CC(C)CCSc1nc(N)c(C#N)cc1C#N	2	51*	8	46	·	0
CCOC(=O)/C=C/C(=O)OCC(=O)Nc1cccc(Cl)c1Cl	-2	-4	-15	-11	8	6
CCn1cnc2cc(NCc3ccc(N(C)C)cc3)ccc21	-40	-8	67*	65*	-33	0
Cc1ccc(OCC(=O)OCC(=O)c2c(N)n(C)c(=O)n(C)c2=O)cc1C	19	-8	-12	-21	·	1
O=C(CC(F)(F)F)N1C[C@@H]2[C@H](c3ccccc31)[C@@H](CO)N2C(=O)Cc1ccccc1	5	·	·	·	0	·

Assay outcomes as filed in PubChem.
